Nrf2 activator = qHTS of Nrf2 Activators; Potency, µM (titrated, usually from 46.1 µM), most hits filed as activators; hit rate 0.31% among 410,000; AID 624171, 2012; AREc32 ARE-luciferase reporter (MCF7-derived line), luminescence, 24 h; note: nearly all actives have a fitted effect of over 65% in size
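For detection, Steady-Glo was added and plates sat 30 min at RT; before that, AREc32_Fluc cells grown overnight in OPTI-MEM/5% FBS had been treated with 23 nL compound for 24 hr at 37 deg C.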
Rango dissoc inh = qHTS Assay for Inhibitors of RanGTP induced Rango (Ran-regulated importin-beta cargo) - Importin beta complex dissociation; Snurportin-1 (Homo sapiens) + GTP-binding nuclear protein Ran (Homo sapiens) + Importin …; Biochemical FRET Rango-importin beta, RanGTP-induced dissociation; Potency, µM (highest dose often 46.1 µM); hit rate 0.071% among 340,000; calls by dose curve; note: nearly all actives have a fitted effect of over 45% in size
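Compounds preincubate 5 min with complex of recombinant Rango and importin beta in PBS with 1 mM DTT. Ran (0.6 uM) loaded with 2 mM GTP plus 0.2 uM RCC1 starts dissociation; FRET is recorded 45 min later.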
Nrf2 inh = Nrf2 qHTS screen for inhibitors; A549 ARE-Fluc reporter, luciferase luminescence, 18-24 h; Potency, µM (top dose mostly 46 µM), hits mostly inhibitors; hit rate 2.1% among 360,000; note: nearly all actives have a fitted effect of over 60% in size
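Quantitative HTS in A549 cells stably bearing an antioxidant response element-firefly luciferase construct. Inhibition of Nrf2-driven transcription was scored by luminescence after 18-24 h of compound exposure at 37 °C.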
Rango-impB inh = qHTS Assay for Inhibitors of Rango (Ran-regulated importin-beta cargo) - Importin beta complex formation | Rango CFP/YFP FRET sensor + importin beta, 45 min | Potency, µM (top dose mostly 92.2 µM) | hit rate 0.031% among 340,000 | Importin subunit beta-1 (Homo sapiens), Q14974; calls by dose curve; note: nearly all actives have a fitted effect of over 15% in size
Target sequence (Q14974 whole entry, looked up): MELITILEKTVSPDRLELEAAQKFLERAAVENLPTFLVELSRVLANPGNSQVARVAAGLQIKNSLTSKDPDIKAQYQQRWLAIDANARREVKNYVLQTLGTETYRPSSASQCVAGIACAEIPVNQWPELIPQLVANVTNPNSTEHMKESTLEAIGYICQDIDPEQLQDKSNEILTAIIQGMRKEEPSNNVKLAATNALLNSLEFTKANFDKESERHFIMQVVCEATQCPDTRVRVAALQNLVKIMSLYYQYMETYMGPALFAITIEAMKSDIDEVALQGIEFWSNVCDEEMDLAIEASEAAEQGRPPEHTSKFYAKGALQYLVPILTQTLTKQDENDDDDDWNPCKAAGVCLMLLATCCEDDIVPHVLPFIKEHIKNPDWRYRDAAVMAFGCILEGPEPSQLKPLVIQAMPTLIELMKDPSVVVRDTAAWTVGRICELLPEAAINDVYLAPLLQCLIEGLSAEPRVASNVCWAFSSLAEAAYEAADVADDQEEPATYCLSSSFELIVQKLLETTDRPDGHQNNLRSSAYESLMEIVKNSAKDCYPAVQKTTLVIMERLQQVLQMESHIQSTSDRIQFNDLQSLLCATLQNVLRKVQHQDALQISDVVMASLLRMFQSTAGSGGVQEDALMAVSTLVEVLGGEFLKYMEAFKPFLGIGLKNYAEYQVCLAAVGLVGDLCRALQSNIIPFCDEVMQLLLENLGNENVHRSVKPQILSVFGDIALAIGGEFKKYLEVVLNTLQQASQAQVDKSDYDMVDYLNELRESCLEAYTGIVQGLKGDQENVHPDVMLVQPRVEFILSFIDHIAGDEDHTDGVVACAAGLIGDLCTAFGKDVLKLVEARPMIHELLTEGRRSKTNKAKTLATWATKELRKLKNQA
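FRET biosensor Rango (snurportin 1 IBB between N-terminal EYFP and C-terminal Cerulean), 50 nM in PBS/1 mM DTT/0.02% Tween-20/0.1% BSA, preincubated 5 min RT with compound; 0.125 microM importin beta added, 45 min RT, CFP/YFP FRET ratio read.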
A549 tox-1 = Nrf2 qHTS screen for inhibitors: counterscreen for cytotoxicity. A549 ARE-Fluc cells, CellTiter-Fluor viability, 18-24 h. Potency, µM (highest dose often 46 µM), most hits filed as inhibitors. hit rate 0.16% among 390,000. AID 504648, 2011
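Cytotoxicity counterscreen: CellTiter-Fluor fluorescence was measured in A549 ARE_Fluc cells after 18-24 h of compound exposure in a concentration series. The subsequent BugLite luminescent read reports ARE-luciferase activity.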
FLuc enzyme inh = Nrf2 qHTS screen for inhibitors: Purified Fluc Biochemical Counterscreen for Hit Validation | purified firefly luciferase, luminescence inhibition | hit rate 4% among 1,400 | Potency, µM (top dose mostly 57.5 µM), usual class: inhibitors | shares compounds with Nrf2 inh; note: nearly all actives have a fitted effect of over 65% in size
A549 tox-2 = Nrf2 qHTS screen for inhibitors: A549 ARE-Fluc Cytotoxicity Counterscreen for Hit Validation; Potency, µM (highest dose often 46.1 µM), actives largely listed as inhibitors; hit rate 2% among 1,400; shares compounds with Nrf2 inh; A549 ARE-Fluc cells, cytotoxicity counterscreen;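 note: cells exposed to compounds for 18 to 24 hours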
ARE-Fluc inh = Nrf2 qHTS screen for inhibitors: Nrf2 A549 ARE-Fluc Confirmation Assay for Hit Validation; shares compounds with Nrf2 inh; A549 ARE-firefly luciferase reporter, luminescence; hit rate 74% among 1,400; Potency, µM (series often up to 46.1 µM), actives largely listed as inhibitors; note: nearly all actives have a fitted effect of over 65% in size
Each line names hits and unclear results; the compound was inactive in the other large screens (follow-up assays come after a bar, where shown). Sampled rows, rich in hits. Any-hit rate of the full collection: about 2.3%. Unless noted, calls come from the whole dose curve; as a rule, active = well fitted curve in the direction sought with a large enough effect; inconclusive = small, poorly fitted or top-dose-only effect, or another doubt; inactive = no such curve, though single readings can be large; an effect the other way counts as inactive or inconclusive.

CN1C(=O)/C(=C/c2ccccc2Cl)Sc2ccc(C(=O)N3CCCC3)cc21	none
COc1ccc(-c2nc(CSCC(=O)N3CCN(c4cc(Cl)ccc4C)CC3)c(C)o2)cc1	Nrf2 inh 7.3µM (no result: Rango dissoc inh, Rango-impB inh) | FLuc enzyme inh inconclusive | A549 tox-2 inconclusive | ARE-Fluc inh 12µM
CN(C)S(=O)(=O)c1cccc(C(=O)Nc2ccc(C(=O)Nc3cccc(S(N)(=O)=O)c3)cc2)c1	none
O=C(Nc1nccs1)c1ccc(-c2cccc([N+](=O)[O-])c2)o1	Nrf2 inh inconclusive
CC(C)Oc1ccc(CNS(=O)(=O)c2cnc(N)nc2)cc1	none (no result: Rango dissoc inh, Nrf2 inh, Rango-impB inh)
Cc1ccc(S(=O)(=O)Nc2ccc3nc(C)sc3c2)c(C)c1	Nrf2 inh inconclusive, Rango-impB inh inconclusive
COc1ccccc1N1CCN(C(=O)c2cc3cc(F)ccc3[nH]2)CC1	Nrf2 inh inconclusive
CCCCCCCC(=O)OCC(=O)[C@@]1(O)CC[C@H]2[C@@H]3CCC4=CC(=O)CC[C@]4(C)[C@H]3[C@@H](O)C[C@@]21C	Nrf2 inh 0.46µM | FLuc enzyme inh inactive | A549 tox-2 inactive | ARE-Fluc inh 0.33µM
O=C1S/C(=C\c2ccc(O)c([N+](=O)[O-])c2)C(=O)N1c1ccccc1Cl	Nrf2 inh inconclusive, Rango-impB inh inconclusive, A549 tox-1 inconclusive
CCOC(=O)c1cc(C)n(CC2CCC(C(=O)Nc3ccc(Cl)cc3)CC2)c1C (centres undefined)	Nrf2 inh 8.2µM, A549 tox-1 inconclusive (no result: Rango dissoc inh, Rango-impB inh) | FLuc enzyme inh inactive | A549 tox-2 inactive | ARE-Fluc inh 13µM
COc1cccc(/C=N/n2c(N)c(S(=O)(=O)c3cccs3)c3nc4ccccc4nc32)c1OC	Rango dissoc inh inconclusive, Nrf2 inh 3.7µM, A549 tox-1 inconclusive | FLuc enzyme inh inactive | A549 tox-2 inactive
COc1ncccc1C(=O)N1CCCC(N2CCN(c3cccc(Cl)c3)CC2)C1 (centres undefined)	Nrf2 inh 8.2µM | FLuc enzyme inh inactive | A549 tox-2 inactive | ARE-Fluc inh inconclusive
COc1cccc(C2C=C(c3ccccc3)Nc3c(C(=O)Nc4ccccc4)cnn32)c1OC (centres undefined)	Nrf2 inh 2.3µM (no result: Rango dissoc inh, Rango-impB inh) | FLuc enzyme inh inactive | A549 tox-2 inactive | ARE-Fluc inh inconclusive
Cc1sc2ncnc(N3CCN(S(=O)(=O)c4ccc(C(C)(C)C)cc4)CC3)c2c1C	Nrf2 inh inconclusive, A549 tox-1 inconclusive
CC(=O)Nc1sc2c(c1-c1nc3ccccc3s1)CCN(C(C)C)C2	Rango dissoc inh inconclusive, Nrf2 inh 6.5µM, Rango-impB inh inconclusive | FLuc enzyme inh inactive | A549 tox-2 inactive | ARE-Fluc inh 6.5µM
CCCCN(Cc1ccccc1)C(=O)C1CCC(=O)N(CCc2ccccn2)C1 (centres undefined)	none
CCc1ccc2ncc3c(-c4ccc(F)cc4)nn(CC(=O)NC4CCCCC4)c3c2c1	Nrf2 inh 1.6µM (no result: Rango dissoc inh, Rango-impB inh) | FLuc enzyme inh inactive | A549 tox-2 inactive | ARE-Fluc inh inconclusive
CCOc1ccc(OCc2ccc(C(=O)NN=Cc3ccc[nH]3)cc2)cc1	Nrf2 inh 1.8µM, A549 tox-1 inconclusive | FLuc enzyme inh inactive | A549 tox-2 inconclusive | ARE-Fluc inh 1.8µM
CC(=O)Nc1cccc(OC2=NS(=O)(=O)c3ccccc32)c1	Nrf2 inh inconclusive (no result: Nrf2 activator, Rango dissoc inh, Rango-impB inh)
CC1CCC(C(C)C)C(OC(=O)Cn2c(-c3ccccc3)[n+](C)c3ccccc32)C1 (centres undefined)	Nrf2 inh 3.7µM, A549 tox-1 inconclusive | FLuc enzyme inh inactive | A549 tox-2 inconclusive | ARE-Fluc inh 2.1µM
COc1cccc(C(=O)N(Cc2cccnc2)c2nc3c(OC)ccc(C)c3s2)c1OC	none (no result: Rango dissoc inh, Nrf2 inh, Rango-impB inh)
CCN1/C(=C/C=C/c2sc3ccccc3[n+]2CC)Sc2ccccc21	Nrf2 inh 1.3µM | FLuc enzyme inh inconclusive | A549 tox-2 12µM | ARE-Fluc inh 2.6µM
CC(=O)N1c2ccc(S(=O)(=O)N3CCC(C(=O)N4CCN(c5ccc(Cl)cc5)CC4)CC3)cc2CC1C (centres undefined)	Nrf2 inh 5.2µM | FLuc enzyme inh inactive | A549 tox-2 inactive
COc1ccccc1C(=O)NCCCNC(=O)c1cccnc1	Nrf2 inh 1.8µM | FLuc enzyme inh inactive | A549 tox-2 inactive | ARE-Fluc inh inactive
Cc1cc(OCc2nc(N)nc(N)c2-c2ccc(Cl)c(Cl)c2)ccc1[N+](=O)[O-]	Nrf2 inh 8.2µM | FLuc enzyme inh inactive | A549 tox-2 inactive | ARE-Fluc inh 15µM
COc1ccc(CN2C[C@]3(CO)O[C@@H](CO)C[C@@H]3S2(=O)=O)cc1	none
Cc1ccccc1NC(=O)C1CCN(S(=O)(=O)c2ccc3c(c2)NC(=O)C(C)S3)CC1 (centres undefined)	none
c1ccc2c(c1)CCN(c1ncnc3c1[nH]c1ccccc13)C2	Nrf2 inh 5.8µM | FLuc enzyme inh inactive | A549 tox-2 inactive | ARE-Fluc inh 5.8µM
Cc1cc(S(=O)(=O)c2ccc([N+](=O)[O-])cn2)ccc1Br	Nrf2 activator 12.6µM, Nrf2 inh inconclusive
Cc1ccc(C)c(N2CCN(C(=O)CCS(=O)(=O)c3ccc4c(c3)NC(=O)C(C)S4)CC2)c1 (centres undefined)	Nrf2 inh 6.5µM | FLuc enzyme inh inactive | A549 tox-2 inactive | ARE-Fluc inh 6.5µM
CC(=O)N1CCc2c(sc3c2c(=O)n(-c2ccccc2Cl)c(=O)n3C)C1	none (no result: Rango dissoc inh, Nrf2 inh, Rango-impB inh)
c1ccc(-c2nnc(-c3ccncc3)o2)cc1	Nrf2 inh inconclusive
COc1cccc(NC(=O)N(Cc2cn(C)c3ccccc23)C2CCCCC2)c1	Nrf2 inh 3.3µM, A549 tox-1 inconclusive (no result: Rango dissoc inh, Rango-impB inh) | FLuc enzyme inh inactive | A549 tox-2 inconclusive | ARE-Fluc inh inconclusive
CC(=O)c1ccc(N2CCN(C(=S)Nc3ccc(Oc4ccccc4)cc3)CC2)cc1	Nrf2 inh 6.5µM, A549 tox-1 inconclusive | FLuc enzyme inh inactive | A549 tox-2 inactive | ARE-Fluc inh 8.2µM
CC(C)CCNc1nc(N)c([N+](=O)[O-])c(N2CCCCCC2)n1	Nrf2 inh inconclusive
Cc1nc(N)nc(N)c1-c1ccc(Cl)c(Cl)c1	Nrf2 inh inconclusive | FLuc enzyme inh inactive | A549 tox-2 inactive | ARE-Fluc inh 1.2µM

High-throughput results (PubChem)
